Reference: PubChem BioAssay
Activity calls are given as the source filed them.

Assays:
[1] = optical density shifts of acrAB sulA E. coli – strain DRC41, OD650, 48 h, E. coli filamentation inducer project, primary screen (AID 1152); conditions: higher = more signal, called active from +8 up or from −8 down;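 further: E. coli MC1000 strain DRC41 lacking acrAB efflux pump and sulA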
[2] = probe aLefty1 binding on compound microarray – biochemical, small-molecule microarray, 635/667 nm fluorescence, primary screen (AID 1153); conditions: higher = more signal;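 further: score merges spot fluorescence with signal-to-noise ratio from the scanned slide images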
[3] = plasmodial surface anion channel blockers, osmotic lysis – cell-based, P. falciparum Indochina, OD700, 1 h, primary screen (AID 1154); conditions: P. falciparum Indochina infected RBC osmotic lysis, higher = more signal, called active from +8 up or from −8 down
[4] = plasmodial surface anion channel blockers, osmotic lysis – cell-based, P. falciparum Indochina, OD700, 2 h, primary screen (AID 1155);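 further: lysis reports solute entry through the parasite surface anion channel PSAC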; conditions: P. falciparum Indochina infected erythrocytes, higher = more signal, called active from +8 up or from −8 down
[5] = changes in parasitized red cell lysis, either direction – P. falciparum Indochina, OD700, 3 h, PSAC antagonist project, primary screen (AID 1156); conditions: P. falciparum-infected erythrocytes, osmotic lysis, higher = more signal, called active from +8 up or from −8 down
[6] = plasmodial surface anion channel blockers, osmotic lysis – cell-based, P. falciparum Indochina, OD700, 18 h, primary screen (AID 1157); conditions: P. falciparum Indochina infected erythrocytes, osmotic lysis OD700, 18 h; higher = more signal, called active from +8 up or from −8 down
[7] = S6 kinase pathway phospho-S6 level changes – cell-based, A549, cytoblot, luminescence, serum-stimulated, primary screen (AID 1158); conditions: 5 h, higher = more signal;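 further: serum-stimulated A549 lung adenocarcinoma cells; signal is phosphorylated S6 detected by cytoblot immunostaining with HRP secondary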
[8] = molecular target: NADPH oxidase 2 (Homo sapiens) (UniProt P04839); test: compounds shifting NOX2 Amplex Red fluorescence – cell-based, HEK293-NOX2, PMA-stimulated, NOX inhibitor project, primary screen (AID 1159); conditions: 45 min, higher = more signal, called active from +8 up or from −8 down; further: test concentration not given here
NADPH oxidase 2 (Homo sapiens), sequence (P04839 whole entry, looked up): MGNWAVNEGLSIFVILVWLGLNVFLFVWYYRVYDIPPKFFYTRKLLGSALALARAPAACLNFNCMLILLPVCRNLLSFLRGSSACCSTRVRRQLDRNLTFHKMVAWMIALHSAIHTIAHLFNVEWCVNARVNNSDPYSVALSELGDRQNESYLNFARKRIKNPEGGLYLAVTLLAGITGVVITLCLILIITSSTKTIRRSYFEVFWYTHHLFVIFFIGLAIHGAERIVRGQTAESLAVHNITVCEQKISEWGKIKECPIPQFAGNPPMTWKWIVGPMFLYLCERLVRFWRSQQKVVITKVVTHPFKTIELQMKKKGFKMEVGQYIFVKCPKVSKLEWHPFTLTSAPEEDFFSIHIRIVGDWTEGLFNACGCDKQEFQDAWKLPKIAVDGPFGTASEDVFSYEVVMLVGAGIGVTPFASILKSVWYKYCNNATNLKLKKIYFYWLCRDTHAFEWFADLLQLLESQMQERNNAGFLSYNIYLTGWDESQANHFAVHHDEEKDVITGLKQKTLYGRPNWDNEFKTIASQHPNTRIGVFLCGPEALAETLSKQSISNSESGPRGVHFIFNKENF

[9] = molecular target: NADPH oxidase 4 (Homo sapiens) (UniProt Q9NPH5); test: compounds shifting NOX4 Amplex Red fluorescence – cell-based, HEK293-NOX4, tetracycline-induced, NOX inhibitor project, primary screen (AID 1160); conditions: HEK293-NOX4, Amplex Red H2O2 fluorescence, 45 min; higher = more signal, called active from +8 up or from −8 down
NADPH oxidase 4 (Homo sapiens), sequence (Q9NPH5 whole entry, looked up): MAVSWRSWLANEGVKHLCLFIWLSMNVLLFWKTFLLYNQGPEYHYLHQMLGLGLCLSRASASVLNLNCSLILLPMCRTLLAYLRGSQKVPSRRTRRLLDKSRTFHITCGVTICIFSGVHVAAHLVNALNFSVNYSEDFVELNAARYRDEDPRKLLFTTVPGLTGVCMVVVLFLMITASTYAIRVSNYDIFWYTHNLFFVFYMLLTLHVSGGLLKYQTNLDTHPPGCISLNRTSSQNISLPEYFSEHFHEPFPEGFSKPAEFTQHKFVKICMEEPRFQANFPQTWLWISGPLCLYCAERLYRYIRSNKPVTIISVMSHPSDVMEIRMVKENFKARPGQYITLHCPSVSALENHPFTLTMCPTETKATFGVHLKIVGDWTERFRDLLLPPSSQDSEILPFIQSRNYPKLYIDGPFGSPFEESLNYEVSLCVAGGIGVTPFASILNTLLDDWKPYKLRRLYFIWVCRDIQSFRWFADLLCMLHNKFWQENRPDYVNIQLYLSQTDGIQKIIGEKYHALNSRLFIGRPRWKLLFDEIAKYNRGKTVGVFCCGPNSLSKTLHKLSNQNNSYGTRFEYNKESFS

[10] = molecular target: NADPH oxidase 5 (Homo sapiens) (UniProt Q96PH1); test: compounds shifting NOX5 Amplex Red fluorescence – cell-based, HEK293-NOX5, NOX inhibitor project, primary screen (AID 1161); conditions: HEK293-NOX5, ionomycin, 45 min, higher = more signal
NADPH oxidase 5 (Homo sapiens), sequence (Q96PH1 whole entry, looked up): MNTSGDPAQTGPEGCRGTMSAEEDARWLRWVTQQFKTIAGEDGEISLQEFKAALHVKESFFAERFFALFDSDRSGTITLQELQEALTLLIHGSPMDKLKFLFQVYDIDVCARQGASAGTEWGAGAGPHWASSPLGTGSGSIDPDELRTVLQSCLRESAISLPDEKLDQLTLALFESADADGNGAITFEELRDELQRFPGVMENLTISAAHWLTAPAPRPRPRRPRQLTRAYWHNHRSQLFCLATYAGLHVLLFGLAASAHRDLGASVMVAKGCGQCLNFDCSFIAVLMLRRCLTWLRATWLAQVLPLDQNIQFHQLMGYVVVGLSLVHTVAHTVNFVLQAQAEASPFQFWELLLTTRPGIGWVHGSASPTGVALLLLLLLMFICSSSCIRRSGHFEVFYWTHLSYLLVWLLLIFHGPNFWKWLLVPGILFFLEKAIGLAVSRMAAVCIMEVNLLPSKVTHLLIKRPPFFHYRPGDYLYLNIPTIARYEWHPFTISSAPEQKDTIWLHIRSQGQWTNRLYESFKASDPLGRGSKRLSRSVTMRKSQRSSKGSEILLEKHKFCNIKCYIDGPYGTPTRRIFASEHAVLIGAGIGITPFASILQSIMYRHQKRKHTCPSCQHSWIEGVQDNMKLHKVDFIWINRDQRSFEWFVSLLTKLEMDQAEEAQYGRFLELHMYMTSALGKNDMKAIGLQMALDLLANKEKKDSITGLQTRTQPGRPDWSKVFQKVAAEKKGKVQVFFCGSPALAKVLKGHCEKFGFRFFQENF

[11] = compound effects on lung adenocarcinoma cell viability – A549, calcein-AM fluorescence, 48 h, basal, profiling panel (AID 1162); conditions: higher = more signal; further: test concentration not given here
[12] = compound effects on differentiated 3T3-L1 adipocyte viability – cell-based, 3T3-L1 adipocytes, calcein-AM fluorescence, 48 h, basal, profiling panel (AID 1163); conditions: 3T3-L1 adipocytes viability, higher = more signal; further: test concentration not given here
[13] = compound effects on hepatocellular carcinoma cell viability – HepG2, calcein-AM fluorescence, 48 h, basal, profiling panel (AID 1164); conditions: higher = more signal; further: test concentration not given here
[14] = compound effects on multiple myeloma cell viability – MM1S, calcein-AM fluorescence, 48 h, basal, profiling panel (AID 1165); conditions: higher = more signal; further: test concentration not given here
[15] = calcein-AM signal in unstimulated myeloma cells – cell-based, calcein-AM fluorescence, 48 h, PK04 Diversity Set, profiling panel (AID 1166); conditions: RPMI8226 myeloma viability, higher = more signal;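 further: cells grown under basal conditions without added stimulus; test concentration not given here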
[16] = JC-1 mitochondrial signal, unstimulated HepG2 cells – cell-based, JC-1 fluorescence, 24 h, 100 nL compound, profiling panel (AID 1167); conditions: HepG2 mitochondrial potential, higher = more signal; further: test concentration not given here
[17] = JC-1 mitochondrial signal, unstimulated adipocytes – cell-based, JC-1 fluorescence, 3T3-L1 adipocytes, 24 h, 100 nL compound, profiling panel (AID 1168); conditions: JC-1 mitochondrial fluorescence, higher = more signal, called active from +8 up or from −8 down; further: test concentration not given here
[18] = JC-1 mitochondrial signal, unstimulated myeloma cells – cell-based, JC-1 fluorescence, RPMI8226, 24 h, 100 nL compound, profiling panel (AID 1169); conditions: JC-1 mitochondrial potential fluorescence, higher = more signal; further: test concentration not given here
[19] = JC-1 mitochondrial signal, unstimulated MM1S myeloma – cell-based, JC-1 fluorescence, 24 h, 100 nL compound, profiling panel (AID 1170); conditions: MM1S mitochondrial potential, higher = more signal; further: test concentration not given here
[20] = resazurin metabolic signal in A549 cells – cell-based, resazurin fluorescence, 24 h, PK04 Diversity Set, profiling panel (AID 1171); conditions: A549 viability, higher = more signal, called active from +8 up or from −8 down; further: test concentration not given here

Row | SMILES | z-score [1] | composite z-score [2] | z-score [3] | z-score [4] | z-score [5] | z-score [6] | z-score [7] | z-score [8] | z-score [9] | z-score [10] | z-score [11] | z-score [12] | z-score [13] | z-score [14] | z-score [15] | z-score [16] | z-score [17] | z-score [18] | z-score [19] | z-score [20]
1 | COCCCNC(=O)[C@]1(CCS(=O)(=O)c2ccccc2)N=C(c2ccc(OCCCO)cc2)O[C@@H]1c1ccccc1 | 0.664 (inactive) | 1.12 | 26 (active) | 9.64 (active) | 2.14 (inactive) | 1.82 (inactive) | -0.108 | -0.0777 (inactive) | 1.72 (inactive) | 0.88 | 1.73 | 0.151 | 0.9 | -0.223 | -0.7 | 2.64 | 0.0968 (inactive) | -0.74 | -0.801 | -0.243 (inactive)
2 | O=C1O[C@@H](c2ccccc2)[C@@H](c2ccccc2)N2[C@@H](c3ccc(O)cc3)[C@]3(C(=O)Nc4ccc(C#CC5=CCCCC5)cc43)[C@@H](C(=O)Nc3nc4ccccc4s3)[C@H]12 | 0.542 (inactive) | 1.53 | 0.0488 (inactive) | 1.36 (inactive) | 2.66 (inactive) | 1.6 (inactive) | -0.227 | 1.35 (inactive) | 0.617 (inactive) | -0.146 | 0.583 | -0.0897 | 1.46 | -0.575 | -1.81 | -2.6 | 0.03 (inactive) | -0.745 | -1.02 | -0.361 (inactive)
3 | COc1ccc([Si](C)(C)[C@H]2[C@H](CC(=O)N3CCC[C@H]3CO)O[C@@]3(C(=O)N(Cc4ccc(N5C(=O)c6cccc7cccc5c67)cc4)c4ccccc43)[C@@H]2C)cc1 | -0.0217 (inactive) | 0.0903 | 6.9 (inactive) | 1.31 (inactive) | 1.72 (inactive) | 0.771 (inactive) | 0.298 | 1.86 (inactive) | 1.19 (inactive) | 2.62 | -0.706 | 0.867 | -0.154 | -2.87 | -4.2 | 2.16 | 1.44 (inactive) | -1.1 | 0.28 | -1.28 (inactive)
4 | O=C1OCCC=C[C@H]2OC34C=CCN(Cn5nnc6ccccc65)C(=O)[C@H]3N(CCCCCO)C(=O)[C@@H]4C12 (stereo not given in full) | 0.592 (inactive) | 0.119 | 2.34 (inactive) | 0.573 (inactive) | 2.35 (inactive) | 0.281 (inactive) | 0.0848 | 1.4 (inactive) | 0.279 (inactive) | 1.51 | -0.0295 | 0.43 | 0.293 | 1.75 | 0.723 | 0.742 | 0.117 (inactive) | 0.0919 | -1.19 | -0.605 (inactive)
5 | O=C(O)[C@@]1(Cc2ccccc2)COC(c2ccc(OCCCO)cc2)=N1 | 0.532 (inactive) | -0.0573 | 1.36 (inactive) | -0.166 (inactive) | 0.619 (inactive) | 0.295 (inactive) | -0.521 | -0.0643 (inactive) | 0.432 (inactive) | 0.237 | -0.297 | 0.139 | 0.0851 | -0.108 | 0.21 | -0.519 | -0.0997 (inactive) | 0.478 | 0.0336 | 0.542 (inactive)
6 | C=CCC(OC(C)=O)[C@@H]1[C@@H](N(Cc2cccc3ccccc23)C(=O)c2ccc(C)cc2)c2cc(OCCCO)ccc2N1C(=O)c1ccc2ccccc2c1 (stereo not given in full) | 2.04 (inactive) | 0.25 | 0.306 (inactive) | -0.171 (inactive) | -1.1 (inactive) | -0.888 (inactive) | 1.86 | -1.14 (inactive) | 0.935 (inactive) | 2.64 | 0.93 | 1.08 | 2.15 | 0.577 | 0.12 | 2.37 | 0.658 (inactive) | 0.102 | -0.796 | 0.912 (inactive)
7 | COC(=O)[C@@]1(Cc2ccccc2)[C@H]2c3cc(C(=O)N4CCCC4)n(CCO)c3C[C@H]2CN1C(=O)c1ccccc1 | -0.258 (inactive) | 1.89 | 0.0574 (inactive) | -0.644 (inactive) | -0.513 (inactive) | -1.61 (inactive) | 1.33 | 0.661 (inactive) | -0.517 (inactive) | -2.49 | -0.258 | 0.577 | 0.345 | -0.867 | 0.688 | 0.844 | 0.671 (inactive) | 0.0245 | -0.77 | -0.103 (inactive)
8 | COC(=O)[C@]1(Cc2ccccc2CN=[N+]=[N-])N=C(c2ccc(OCCCO)cc2)O[C@@H]1c1ccccc1 | -0.453 (inactive) | 0.14 | 27.8 (active) | 26.4 (active) | -0.232 (inactive) | 6.71 (inactive) | 0.008 | -2.2 (inactive) | -1.59 (inactive) | -2.6 | -3.05 | 0.371 | -4.37 | -3.58 | -3.96 | -1.05 | 0.199 (inactive) | -1.05 | -2.7 | -2.91 (inactive)
9 | Cc1cc(C)c(C(O)C2C=CC3C(=O)N(c4ccccc4)C(=O)C3N2Nc2ccccc2)c(C)c1 (stereo not given) | -0.687 (inactive) | 0.157 | 1.72 (inactive) | 1.23 (inactive) | 0.244 (inactive) | 1.44 (inactive) | -0.824 | -1.56 (inactive) | -3.06 (inactive) | -3.17 | 0.479 | -1.35 | 1.37 | 0.541 | 0.281 | -1.21 | -0.422 (inactive) | -0.225 | -0.425 | -0.825 (inactive)
